# Assay results from PubChem BioAssay AID1117361 (Southern Research Institute, 2015).
# In all, about 3,600 compounds went through this assay and about 900 (25%) were called active. No rule for the calls is given here. Not all results are given here. Results with a measured potency or affinity are listed apart.
# Target: Protein Tat (Human immunodeficiency virus type 1 group M subtype B (isolate HXB2)) (UniProt P04608)
# Assay: HIV-1 Tat–TAR interaction blockers – biochemical, fluorescence polarization, FAM-labeled TAR RNA, counter-screen for Vif-APOBEC3G degradation inhibitor project, dose response (AID 1117361)
# Conditions: Tat-TAR RNA binding; series mostly up to 100 µM; inhibition: at the top concentration
SMILES,inhibition,outcome
COc1cccc(-c2nn(C)c3sc(C(=O)Nc4ccc5c(c4)OCCO5)cc23)c1,4.47% [at 50 µM] (inactive),–
Cc1nc(N)nc(C)c1Cc1ccccc1,2.73% (inactive),–
CCOC(=O)C1=C(N)OC2=C(C(=O)CCC2)C1c1ccc(C)s1 (stereo not given),5.46% (inactive),–
O=C(O)Cc1ccc(C(=O)c2ccccc2)s1,–,inactive
CCS(=O)(=O)N1CCN(C(=O)CC(C)C)CC1,0.68% (inactive),–
Cn1c(-c2ccc(Cl)cc2)ccc(C#N)c1=O,4.73% (inactive),–
CCOC(=O)N1CCN(C(=O)c2cnc3n(c2=O)CCS3)CC1,5.41% (inactive),–
CCOC(=O)c1c(NC(=O)C(C)N2CCN(C(=O)c3ccco3)CC2)sc2c1CCCC2 (stereo not given),5.46% (inactive),–
Cn1c(CSc2nnc(SCc3ccccc3)s2)nc2ccccc21,2.05% (inactive),–
Nc1nc(SCc2ccccc2Cl)n[nH]1,–,inactive
c1ccc(-n2c(SCc3ccncc3)nnc2-c2ccco2)cc1,24.3% (inactive),–
Nc1ccccc1-c1nnc(SCc2ccccc2Cl)[nH]c1=O,23.2% (inactive),–
O=C(c1ccc(F)cc1)N1CCC(C(=O)N(Cc2ccccc2)c2ccccc2)CC1,6.6% (inactive),–
CCCCNC(=O)Oc1cccc(N2CCCC2=O)c1,2.7% (inactive),–
COCCn1c(N)c(NCc2ccccc2)c(=O)n(CC(=O)Nc2cc(C)ccc2C)c1=O,3.41% (inactive),–
COc1ccc(C(C)=O)cc1CN1C(=O)NC2(CCCC2)C1=O,–,inactive
COc1ccc(S(=O)(=O)N2CCC(NC(=O)OCc3c(Cl)cccc3Cl)CC2)cc1,–,inactive
CN1CCN(S(=O)(=O)c2ccc(NC(=O)Nc3cccc(Cl)c3)cc2)CC1,0.68% (inactive),–
O=C(CSCc1ccc(Br)cc1)NC1CC1,14.8% (inactive),–
Oc1ccc(/C=C/c2cc(O)cc(O)c2)cc1,–,inactive
COc1ccc(F)cc1S(=O)(=O)Nc1cc2c3c(c1)CC(=O)N3CCC2,4.34% (inactive),–
CCC(C)NC(=O)CSc1nc2n[nH]c(C)c2c(=N)n1-c1ccc(OC)cc1 (stereo not given),3.41% (inactive),–
CCOC(=O)C1=C(C)OC(N)=C(C#N)C1c1cc(Cl)c(OCC(N)=O)c(OC)c1 (stereo not given),18.9% (inactive),–

SMILES,inhibition,outcome
CN1C(=O)C2(C(C#N)=C(N)Oc3c2oc(CO)cc3=O)c2ccccc21 (stereo not given),2.7% (inactive),–
Cc1ccc(-c2csc(NC(=O)Cc3cccs3)n2)cc1C,2.05% (inactive),–
Cc1nc2ccc(NC(=O)Cc3cccs3)cc2s1,19.8% (inactive),–
COC(=O)c1ccccc1NC(=O)CNC(=O)c1ccc(OC)cc1,–,inactive
O=C(Cc1cccs1)Nc1cccc(-c2nc3ccccc3o2)c1,–,inactive
COC(=O)C1=C(CSc2nc3ccccc3o2)NC(=O)NC1c1cc(C)ccc1C (stereo not given),1.36% (inactive),–
COc1ccc(NS(=O)(=O)c2cc(N=Nc3c(O)[nH]c(=O)[nH]c3=O)ccc2Cl)cc1,–,inactive
CC1(C)C2CCC1(C)C(OC(=O)C[n+]1ccccc1)C2 (stereo not given),1.65% (inactive),–
CC(=O)Nc1nnc(SCC(=O)N2CCCc3ccccc32)s1,–,inactive
CCc1ccccc1NC(=O)N1CCc2ccccc21,–,inactive
COc1ccc(-c2nc(CS(=O)CC(=O)NC3CCCc4ccccc43)c(C)o2)cc1OC (stereo not given),10.1% (inactive),–
O=S(=O)(c1ccc(Br)s1)N1CCCCC1,4.73% (inactive),–
Cc1ccc(S(=O)(=O)N2CCCC(C(=O)O)C2)s1 (stereo not given),–,inactive
CCN(CC)CCNC1=NCCn2c1cc1cc(OC)ccc12,5.46% (inactive),–
CCc1noc(N)c1C(=O)Nc1ccc(F)c(Cl)c1,3.38% (inactive),–
CCNC(=O)NC(=O)C(C)OC(=O)c1oc2ccc(OCC)cc2c1C (stereo not given),–,inactive
Cc1c(-c2ccccc2)nc2ccccc2c1C(=O)O,10.2% (inactive),–
Cc1cc(C#N)c2ccccc2n1,–,inactive
CCCCOc1ccc(C(=O)OC(C)CN(C)C)cc1 (stereo not given),4.09% (inactive),–
Clc1ncnc2scc(-c3ccccc3)c12,9.02% (inactive),–
CCC(=O)Nc1cccc(Oc2nc(C)cc(C)c2C#N)c1,6.76% (inactive),–
Cc1nn(Cc2ccccc2)c(C)c1NC(=O)c1cc(-c2ccc3c(c2)OCO3)on1,–,inactive
O=C(OCc1ccc(Cl)cc1)c1cnccn1,–,inactive

SMILES,inhibition,outcome
O=C(CN1CCN(c2nc(-c3ccccc3)cs2)CC1)Nc1ccc2c(c1)OCO2,–,inactive
Cc1ccccc1CS(=O)(=O)CCC(=O)NCCN1CCN(c2cccc(Cl)c2)CC1,13.5% (inactive),–
NNC(=O)CCN1CCN(C(c2ccccc2)c2ccccc2)CC1,–,inactive
CCOC(=O)CSc1ncnc2c1cnn2-c1ccc(C)cc1,0.68% (inactive),–
COc1ccc(-n2nnnc2-c2ccccc2)cc1,1.36% (inactive),–
COc1cnc(SCc2c(Cl)cccc2Cl)nc1Cl,7.43% (inactive),–
CC(NC(=O)CSc1nnc2n1CCCCC2)c1ccccc1Cl (stereo not given),2.47% (inactive),–
Clc1c(-c2nnc3n2CCC3)sc2ccccc12,2.03% (inactive),–
Cc1cc2cc3c(=O)[nH]c(=O)nc-3n(CC(O)C(O)C(O)CO)c2cc1C (stereo not given),23.7% (inactive),–
CCCn1nc(NC(=O)c2ccccn2)c2cc3cc(C)ccc3nc21,–,inactive
O=C1COc2ccc(C(=O)CSc3nnc(-c4cccs4)n3Cc3ccccc3)cc2N1,–,inactive
COc1cc2ccccc2cc1C(=O)N1CCN(c2ccccc2O)CC1,–,inactive
CCOCCNC(=O)c1ccccc1C(=O)NCCOCC,4.05% (inactive),–
COc1ccc(Oc2nc(C)cc(C)c2C#N)cc1,–,inactive
COC(=O)COn1c(-n2nc(C)cc2C)nc2ccccc2c1=O,–,inactive
Cc1ccc(S(=O)(=O)n2ccc(=O)[nH]2)cc1,–,inactive
CCN(CC)C(=O)c1sc(NC(=O)c2ccc3c(c2)OCO3)c(C#N)c1C,2.7% (inactive),–
CCOC(=O)c1c(NC(=O)c2cc(CC(C)C)on2)sc(C(C)=O)c1C,–,inactive
O=C(COC(=O)C12CC3CC(CC(Br)(C3)C1)C2)Nc1ccc2[nH]c(=O)[nH]c2c1,–,inactive
COc1cc(CC(=O)NCC(C)(C)N2CCOCC2)cc(OC)c1OC,7.68% (inactive),–
CCC(Sc1nc(-c2ccccc2)cc(=O)[nH]1)C(=O)O (stereo not given),10.1% (inactive),–
N#C/C=C\Oc1ccc(Cl)cc1N,13% (inactive),–
COc1ccccc1OCCOc1ccccc1/C=N/n1cnnc1,–,inactive

SMILES,inhibition,outcome
Cc1c(C(=O)N2CCN(c3ccccc3F)CC2)sc2nc(-c3ccccc3)cn12,4.77% (inactive),–
CN(c1ccc(C(=O)N2CCc3ccccc3C2)cc1)S(C)(=O)=O,–,inactive
COc1ccc(C)cc1NC(=O)COC(=O)CCC(=O)c1cccs1,–,inactive
CCn1c(N)c(C(=O)NCc2ccc3c(c2)OCO3)sc1=S,–,inactive
CCCn1nc2cc(C(=O)NCc3ccc4c(c3)OCO4)ccc2c1OCC,0.68% (inactive),–
CCOC(=O)c1c(C)c(/C=N/Nc2ccccc2)n(C)c1C,–,inactive
COC(=O)C1=C(O)/C(=C/c2cccc(OC)c2O)N=C1C,–,inactive
COC(=O)C1=C(O)/C(=C\c2ccc(CNC(=O)C(=O)Nc3ccc(C)c(C)c3)o2)N=C1C,9.02% (inactive),–
CCC(C)Nc1nc2c(c(=O)[nH]c(=O)n2C)n1CCC(C)C (stereo not given),–,inactive
COC(=O)c1cn[nH]c1NC(=S)Nc1ccc(C)cc1Cl,15.7% (inactive),–
CCCCNC(=O)C1CCCN(S(=O)(=O)c2ccc(-n3cnnn3)cc2)C1 (stereo not given),–,inactive
CCN(CC)c1ccc(C2C3CCCCC3(O)CCN2CC(=O)Nc2ccccc2)cc1 (stereo not given),5.41% (inactive),–
COc1ccccc1NC(=O)c1cc2ccccc2o/c1=N\O,15% (inactive),–
CC1CN(S(=O)(=O)c2cc(C(=O)NCc3ccncc3)ccc2Cl)CC(C)O1 (stereo not given),3.3% (inactive),–
Cc1ccc(Cn2ccc(NC(=O)c3cc(-c4cccc(Cl)c4)on3)n2)cc1,9.55% (inactive),–
COc1ccc(NC(=O)C2CCCNC2)cc1OCC(C)C (stereo not given),–,inactive
O=c1c2c(nc(NCCO)n1CC1CCCCC1)-c1ccccc1CC21CCCC1,–,inactive
CC(Sc1nnnn1C)C(=O)Nc1ccccc1-c1ccccc1 (stereo not given),2.7% (inactive),–
CCOC(=O)CCC(=O)N1CCNC(=O)C1,–,inactive
CCNC(=O)c1ccc(-n2nc(C(F)(F)F)c3c2CCCC3)cc1,1.35% (inactive),–
CS(=O)(=O)c1ccc2nnn(OCC(=O)Nc3cccc(C#N)c3)c2c1,–,inactive
Cc1cccc2c1NC1(CCCC1)CC2C (stereo not given),14% (inactive),–
O=C(NCCCN1CCOCC1)C1CC(=O)N(CCc2ccccc2)C1 (stereo not given),–,inactive

SMILES,inhibition,outcome
CCN(CC)c1ccc(NC(=O)c2c(C)noc2C)cc1,–,inactive
O=C(c1ccc2c(c1)[nH]c(=S)n1c3ccccc3nc21)N1CCN(c2cccc(Cl)c2)CC1,4.12% (inactive),–
COc1ccc(S(=O)(=O)N2CCC(C(=O)NCc3cccnc3)CC2)cc1Cl,3.01% (inactive),–
COc1cc(NC(=O)c2cc3nc(-c4ccccc4)cc(-c4ccccc4)n3n2)cc(OC)c1OC,2.7% (inactive),–
CC(=O)c1cccc(NC(=O)CC2Oc3ccc(C)cc3NC2=O)c1 (stereo not given),9.46% (inactive),–
O=C(CCNS(=O)(=O)c1ccc(Cl)cc1)NCc1cccnc1,–,inactive
C=C(C)C1CC=C(C)/C(=N\NC(=O)CCC(=O)Nc2ccc(C)c(C)c2)C1 (stereo not given),–,inactive
CC(C)CCNC(=O)Cn1c2c(c(-c3ccccc3Cl)cc1=O)CCC2,11.6% (inactive),–
O=c1c2c([nH]c3ccccc13)CCCCCC2,3.38% (inactive),–
FC(F)(F)C1=Nc2cccc3cccc(c23)N1,1.67% (inactive),–
CCc1nc(-c2ccc(C)nc2OC)no1,9.46% (inactive),–
CS(=O)(=O)c1ccc(C(=O)Nc2nc(-c3ccco3)c(-c3ccco3)s2)cc1,27.7% (inactive),–
COc1ccc(NC(=O)CSc2nc3c(cc2C#N)CN(C)CC3)cc1,7.68% (inactive),–
O=S(=O)(N1CCOCC1)N1CCCN(S(=O)(=O)N2CCOCC2)CC1,–,inactive
Cc1c(C(=O)N2CCCCC2)nnn1-c1nonc1N,7.01% (inactive),–
CCOC(=O)N1CCC(N2C(=O)c3ccccc3C2Nc2ccccc2)CC1 (stereo not given),–,inactive
COc1ccc(-c2noc(Cc3ccc(Cl)cc3)n2)cc1OC,–,inactive
COc1ccc(C(=O)n2nc(-c3ccc(Cl)cc3)nc2N)cc1OC,13.6% (inactive),–
Cc1cc(C)c2c(=N)c3ccccc3n(CCCCCCCCn3c4ccccc4c(=N)c4c(C)cc(C)nc43)c2n1,–,inactive
COc1cccc(OC)c1OCCCc1c(C)n[nH]c1C,5.41% (inactive),–
O=C(N/C(=C/c1ccc(Cl)cc1)c1nc2ccccc2[nH]1)c1ccco1,4.05% (inactive),–
COc1cccc(C(=O)Nc2nc3ccccc3[nH]2)c1,10.9% (inactive),–
CCN(CC)C(=O)CCNS(=O)(=O)c1ccc(C)cc1,2.7% (inactive),–
